Our source for the Potency values is PubChem BioAssay (Tox21).

Results filed as inconclusive are left out. Entries that show only a call come without a potency. The source made the active and inactive calls. Calls come from the whole dose curve; as a rule, active = well fitted cell-killing curve with a large enough effect in the repeat runs; inconclusive = weak or mixed curves; inactive = flat fitted curve, though single readings scatter.

The experiment can be described thus: qHTS RealTime-Glo MT Cell Viability Assay in HepG2 cells - 8 hour (AID 1224873). Note: nearly all actives have a fitted effect of over 55% in size. As to conditions: RealTime-Glo luminescence; series mostly up to 76.8 µM. An excerpt:
National Center for Advancing Translational Sciences [NCATS]
NIH Chemical Genomics Center [NCGC]
U.S. Environmental Protection Agency [EPA]
National Institutes of Environmental Health Sciences [NIEHS]
National Toxicology Program [NTP]
U.S. Food and Drug Administration [FDA]
Measure of cell viability is critical in the cell-base assay. Analysis of cell viability is necessary for the characterization of cell responses to cytotoxic drugs and environmental stress. A RealTime-Glo MT Cell Viability Assay to monitor cell viability in real time of continues cell culture during 40 hours of compound treatment was used to screen Tox21 10K library compounds in HepG2 cells. The RealTime-Glo MT Cell Viability Assay is a nonlytic, homogeneous, bioluminescent method to measure cell viability in real time using a simple, plate-based method. The assay involves adding NanoLuc luciferase and a cell-permeant prosubstrate to cells in culture. Viable cells reduce the proprietary prosubstrate to generate a substrate for NanoLuc luciferase. This substrate diffuses from cells into the surrounding culture medium, where it is rapidly used by the NanoLuc Enzyme to produce a luminescent signal. The signal correlates with the number of viable cells, making the assay well suited for cytotoxicity studies.
Tox21 Assay Protocol Summary:
The mixture of HepG2 cell suspension and reagents were dispensed at 600cells/6 ul/well in 1536-well tissue culture treated black solid bottom plates using a Multidrop dispenser. After the assay plates were incubated at a 37 C/5% CO2 incubator for 5 hours, 23 nL of compounds dissolved in DMSO, positive and negative controls was transferred to the assay plate by a pintool work station. The plates were incubated at 37 C for 40 hours. The luminescence intensity were measured at 0h, 8h, 16h, 24h, 32h and 40h time points using ViewLux plate reader during compound treatment.
For orientation: Quantitative high-throughput screening tests each substance at several concentrations.
Take `CC(=O)C(C)C`: the Potency result was “inactive”.

Take `Cc1ccccc1C=O`: the Potency result is “inactive”. Turning to `Cc1ccncc1`, the Potency entry was “inactive”. The same measure for `COc1ccccc1[N+](=O)[O-]`: “inactive”; for `O=c1n(CCCN2CCN(c3cccc(Cl)c3)CC2)nc2ccccn12`: “inactive”.

For the compound `OB(O)O`, the Potency result was “inactive”. For `CC(COCC(C)OC(=O)c1ccccc1)OC(=O)c1ccccc1` (stereo not given) the value was “inactive”. For `O=C(O)C1=NN(c2ccc(S(=O)(=O)O)cc2)C(=O)C1` the value was “inactive”. The same measure for `CC(=O)OC/C=C(\C)CCC=C(C)C`: “inactive”. In the case of `OCCOCCOCCOCCOCCO`, the Potency result was “inactive”.

Regarding `COc1ccc2cc3[n+](cc2c1OC)CCc1cc2c(cc1-3)OCO2`, the Potency result is “inactive”.

On to `COC(=O)OC`, for which the Potency result was “inactive”. The same measure for `C=CC(=O)NCOCCCC`: “inactive”; for `NCCNCCNCCN`: “inactive”; for `COC(=O)CCCCC(=O)OC`: “inactive”.

With `Cc1cc(C)cc(O)c1`, the Potency result is “inactive”. The same measure for `CCCCCCCCO`: “inactive”; for `Clc1cccc(Cl)c1NC1=NCCN1`: “inactive”. The same measure for `CCCOCC(C)O` (stereo not given): “inactive”; for `CO[Si](CCCNCCN)(OC)OC`: “inactive”; for `Cc1cc(CC(=O)O)n(C)c1C(=O)c1ccc(Cl)cc1`: “inactive”. For `CC(=O)c1nccs1` the value was “inactive”; for `NC1CCCCC1N` (stereo not given), “inactive”. Take `c1cnc2c(c1)ccc1cccnc12`: the Potency result is “inactive”. The same measure for `Cc1ccccc1Cl`: “inactive”.

Consider `COCN(COC)c1nc(N(COC)COC)nc(N(COC)COC)n1`, for which the Potency result is “inactive”.

Take `NC(=O)NC(N)=O`: the Potency result is “inactive”.

As for `CCN(CC)CCNC(=O)c1ccc(N)cc1`, the Potency entry is “inactive”. For `CC(O)CNCC(C)O` (stereo not given), the Potency result is “inactive”. The same measure for `CCCCCNCCCCC`: “inactive”; for `CCOC(=O)c1ccc(O)cc1`: “inactive”. For `Cc1ncc(CO)c(CO)c1O` the value was “inactive”; for `CN1CCCC1=O`, “inactive”. For `O=C(c1ccccc1)c1ccc(O)c(O)c1O` the value was “inactive”; for `CCn1cc(C(=O)O)c(=O)c2cc3c(cc21)OCO3`, “inactive”; for `C=C(C)CC(C)(C)C`, “inactive”. In the case of `O=c1c(O)c(-c2ccc(O)c(O)c2)oc2cc(O)cc(O)c12`, the Potency result was “inactive”.

Regarding `CCCOC(=O)NCCCN(C)C`, the Potency entry was “inactive”.

On to `CC1(C)[C@@H](O[C@H]2O[C@H](C(=O)O)[C@@H](O)[C@H](O)[C@H]2O[C@@H]2O[C@H](C(=O)O)[C@@H](O)[C@H](O)[C@H]2O)CC[C@]2(C)[C@H]3C(=O)C=C4[C@@H]5C[C@@](C)(C(=O)O)CC[C@]5(C)CC[C@@]4(C)[C@]3(C)CC[C@@H]12`, for which the Potency entry is “inactive”. For `CC/C=C(\C(=O)N[C@@H]1C(=O)N2C(C(=O)OCOC(=O)C(C)(C)C)=C(COC(N)=O)CS[C@H]12)c1csc(N)n1` the value was “inactive”.
